The text below walks through data of ChEMBL document CHEMBL3433997, “St. Jude Leishmania screening dataset” (2016).

In general, inhibition refers to the drop in the measured response relative to a control, in per cent.

Holding throughout (assay type): functional
In assay [1] the target is Solute carrier family 2, facilitated glucose transporter member 1 (Homo sapiens) (UniProt P11166). Description: ST_JUDE_LEISH: Cytotoxicity at 2uM final concentration against transgenic Leishmania Mexicana promastigotes LmGLUT1 that are glucose transport deficient and complemented with the human glucose transporter GLUT1. Activity is measured by DNA content using SYBR green in vitro.

Assay [2] addresses Hexose transporter 1 (Plasmodium falciparum) (UniProt O97467). Put plainly: ST_JUDE_LEISH: Cytotoxicity at 2uM final concentration against transgenic Leishmania Mexicana promastigotes LmPfHT that are glucose transport deficient and complemented with the Plasmodium falciparum hexose transporter. Activity is measured by DNA content using SYBR green in vitro.
In assay [3] the target is Glucose transporter (Leishmania mexicana) (UniProt O61059). Description: ST_JUDE_LEISH: Cytotoxicity at 2uM final concentration against transgenic Leishmania Mexicana promastigotes LmGT2 that are glucose transport deficient and complemented with the L. Mexicana glucose transporter 2. Activity is measured by DNA content using SYBR green in vitro.

Solute carrier family 2, facilitated glucose transporter member 1 (Homo sapiens), sequence (P11166 whole entry): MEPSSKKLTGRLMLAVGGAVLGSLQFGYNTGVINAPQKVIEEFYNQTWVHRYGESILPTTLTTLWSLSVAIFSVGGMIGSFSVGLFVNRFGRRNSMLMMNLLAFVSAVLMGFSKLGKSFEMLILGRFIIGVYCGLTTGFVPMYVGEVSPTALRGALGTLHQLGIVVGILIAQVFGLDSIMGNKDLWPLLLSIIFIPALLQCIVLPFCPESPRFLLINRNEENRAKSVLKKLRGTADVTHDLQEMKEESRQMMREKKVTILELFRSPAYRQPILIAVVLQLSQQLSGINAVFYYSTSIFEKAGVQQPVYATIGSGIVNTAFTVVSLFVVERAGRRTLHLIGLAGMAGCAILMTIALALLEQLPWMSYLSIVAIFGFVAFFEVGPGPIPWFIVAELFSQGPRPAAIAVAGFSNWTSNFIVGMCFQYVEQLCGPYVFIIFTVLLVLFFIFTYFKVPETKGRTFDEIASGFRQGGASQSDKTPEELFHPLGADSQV

Consider `Cc1cccc2nc(-c3ccc(-c4ccc(CNCCc5ccncc5)cc4)cc3)[nH]c12`, for which the inhibition in assay [1] was found to be 13.2%; in assay [2], 21.1%; in assay [3], 10.1%.
Consider `Cc1ccc(C)c(Sc2ccc(NC(=O)CN3CCN(C(=O)c4ccco4)CC3)cc2)c1`, for which the results for the inhibition in assay [1], in assay [2] and in assay [3] were 0.6%, 0.52% and 0.17%, respectively.
On the same counts, the results for `CN(C)c1nc2cc(-n3cnc4cc(-c5ccc(Cl)cc5)sc4c3=O)ccc2n1CCCN1CCCC1` are 12%, 13.9% and 6.91%.
For `Cc1cc(N/N=C/c2ccccc2[N+](=O)[O-])c2ccccc2n1` the same measures were 3.96%, 5.28% and 2.51%.
On the same counts, the results for `COc1ccc2cc(CNCCCCCCNCc3ccc4cc(OC)ccc4c3)ccc2c1` are 107%, 107% and 103%.
Consider `Cn1c2c(c3ccccc31)CN(CCC1(c3ccc(Cl)c(Cl)c3)CN(C(=O)c3ccccc3)CCO1)CC2` (stereo unspecified), for which the inhibition stood at 2.15% in assay [1], 1.72% in assay [2] and 2.38% in assay [3].
Take `C#CCOc1ccc(N2C(N)=NC(N)=NC2(C)C)cc1`: the inhibition in assay [1] is 2.23%; in assay [2] it was 1.16%; in assay [3], -0.42%.
For `CCc1cc2c(=O)c(-c3nc(C)cs3)c(N)oc2c(CN2CCCCC2)c1O` the same measures were 3.22%, 2.22% and 3.34%.
With `CC(C)(C)c1ccc(NC(=O)c2ccc(CN3CCCN(Cc4cccc(O)c4)CC3)cc2)cc1`, the values for the inhibition in assay [1], in assay [2] and in assay [3] were 0.52%, 0.08% and 2.02%, respectively.
As to `COc1ccc(-c2nonc2NC(=O)c2ccc(C(C)(C)C)cc2)cc1OC`, the inhibition in assay [1] is -0.32%; in assay [2], 0.21%; in assay [3], -0.16%.
Regarding `Cc1ccc(/C=C/C(=O)NC2CCC(N3CCC(c4ccccc4C)CC3)CC2)cc1C` (stereo unspecified), the values for the inhibition in assay [1], in assay [2] and in assay [3] were 4.77%, 4.56% and 1.93%, respectively.
For `CC(c1cccc(Nc2nccc(-c3c(-c4cccc(NC(=O)c5c(F)cccc5F)c4)nn4ccccc34)n2)c1)S(C)(=O)=O` (stereo unspecified) the same measures were 3.25%, 2.14% and -0.68%.
For `CC(C)CC(=O)Nc1cc(=O)[nH]c2nc(-c3ccccc3)nn12` the same measures were 3.45%, 3.9% and 4.09%.
On the same counts, the results for `Fc1ccccc1COc1ccc(Nc2ncnc3ccc(-c4nnc(C(F)(F)F)o4)cc23)cc1Cl` are 6.41%, 5.31% and 2.13%.
Regarding `Cc1cc(CN2CCCN(c3ccc4c(c3)CCN(Cc3ccc(-c5ncc[nH]5)cc3)CC4)CC2)n(C)n1`, the inhibition in assay [1] is -0.3%; in assay [2], -1.47%; in assay [3] it was -3.2%.
For the molecule `O=C(Nc1ccc(Cl)c(Cl)c1)N[C@H]1CCN(CCCCCNC(=O)C2CC2c2ccc(Cl)c(Cl)c2)C1` (stereo partly specified), the values for the inhibition in assay [1], in assay [2] and in assay [3] were 12.3%, 8.71% and 10.6%, respectively.
On the same counts, the results for `O=S(=O)(c1ccc(OCc2ccc(Cl)cc2)cc1)c1cc2c(cc1OCc1ccccc1)CCN(C1CCC1)CC2` are 7.19%, 4.84% and 7.79%.
With `CO/N=C(\C)c1ccc2c(c1)CCN(CCC1CCC(NC(=O)/C=C/c3ccc(F)cc3)CC1)CC2` (stereo unspecified), the inhibition in assay [1] was determined as 6.29%; in assay [2], 3.02%; in assay [3], 11.2%.
For `CCCCCC(C)N/C(=N/c1ccccc1Br)Nc1ccc([N+](=O)[O-])cc1O` (stereo unspecified) the same measures were 1.52%, 1.7% and 0.95%.
Regarding `O=C(Nc1ccc(Cl)c(Cl)c1)Nc1cc(C(F)(F)F)ccc1Cl`, the inhibition is -0.56% in assay [1], 1.37% in assay [2] and 1.28% in assay [3].
On the same counts, the results for `COc1ccc2ncc(OC)c(CCN3CC[C@@H](NCc4ccc5c(n4)NC(=O)CS5)[C@H](O)C3)c2n1` are 1.21%, 1.17% and -0.86%.
On the same counts, the results for `O=C(N/C=N/c1cc([N+](=O)[O-])c(-c2cccnc2)n1-c1ccc(O)cc1)c1ccccc1` are -0.13%, -1.73% and -1.68%.
On the same counts, the results for `CN1CC[C@@H](Oc2cc(Nc3nc(-c4ccc(C#N)cc4)cs3)ccc2Cl)C1` are 5.3%, 5.47% and 4.06%.
In the case of `CCc1ccc(NC(=O)c2ccc(CN3CCCN(CCC(C)C)CC3)cc2)cc1`, the inhibition in assay [1] stood at 7.61%; in assay [2] it was 4.69%; in assay [3], 5.85%.
Consider `COc1ccc(Nc2nc(NC3CCN(Cc4ccccc4)CC3)cc(-c3ccncc3)n2)cc1`, for which the inhibition in assay [1] was -0.03%; in assay [2] it was -0.17%; in assay [3], 0.86%.
For `CC(C)(C)Nc1nc(Nc2cccc([N+](=O)[O-])c2)nc(-n2ccnc2)n1`, the inhibition in assay [1] was 1.91%; in assay [2] it was 1.9%; in assay [3], -1.47%.
For `COc1ccc2[nH]c(C)cc(=NN=Cc3cccc(Cl)c3)c2c1` the same measures were -0.18%, 4.08% and -1.05%.
For `COc1ccc2c(NN=Cc3cccc(Cl)c3)ccnc2c1` the same measures were 0.29%, 0.23% and -0.9%.
Regarding `CN1CCCN(Cc2cccc(-c3ccc(CNC(=O)c4cccc(Cl)c4)c(F)c3)c2)CC1`, the values for the inhibition in assay [1], in assay [2] and in assay [3] were 69.9%, 63.1% and 30.9%, respectively.
On the same counts, the results for `CC(=O)c1ccc(-c2cccc3c(CC(=O)Nc4ccc5nccc(N6CCN(C)CC6)c5c4)cccc23)cc1` are 0.38%, 1.03% and -1.81%.
On the same counts, the results for `Cc1cc(N2CCOCC2)nc2ccc(NC(=O)c3cccc([N+](=O)[O-])c3)cc12` are 5.27%, 4.5% and 3.77%.
On the same counts, the results for `N#Cc1ccc(N(CCOc2ccc3c(c2)CCC(=O)N3)Cc2ccccc2C(F)(F)F)cc1C(F)(F)F` are 7.14%, 4.94% and 5.81%.
